This passage reports red/green cell ratio (normalised) and normalised cell number results from PubChem BioAssay.

Values joined by “and” are separate entries in the source; they are usually repeats but may differ in a detail not shown here. Equal entries are not always repeated. Active and inactive are the calls of the source.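 Rule for the calls: active = compounds killing one labelled cell type while sparing the other, by normalised counts and ratio limits, not self-fluorescent; inactive = the rest.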

The nature of one assay: differential killing of epithelial or mesenchymal cells, primary screen, imaging, PC-3E GFP, TEM4-18 mCherry, co-culture (AID 1345086).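 For red/green cell ratio (normalised): normalised mesenchymal count divided by normalised epithelial count so high means epithelial killing.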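 Note: cells exposed to compound for 72 h before imaging.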 The following applies: imaging cell counts, at 1 µM, actives lie on both sides, counts scaled to control wells, 1 = unselective.
For the compound `CC12CC3CC(C)(C1)CC(N)(C3)C2`, the red/green cell ratio (normalised) was 0.87 (inactive).

Consider `CC(=O)OCC(CCn1cnc2cnc(N)nc21)COC(C)=O`, for which the red/green cell ratio (normalised) is 0.92 (inactive).

Take `S=c1nc[nH]c2nc[nH]c12`: the red/green cell ratio (normalised) is 0.76 (inactive).

With `Oc1c(Cl)cc(Cl)c2cccnc12`, the red/green cell ratio (normalised) is 0.97 (inactive).

With `CC1=NS(=O)(=O)c2cc(Cl)ccc2N1`, the red/green cell ratio (normalised) was 1.18 (inactive).

For `OC(Cn1cncn1)(Cn1cncn1)c1ccc(F)cc1F`, the red/green cell ratio (normalised) is 1.28 (inactive).

Regarding `NCCc1ccc(O)c(O)c1`, the red/green cell ratio (normalised) was 1.02 (inactive) and 0.85 (inactive).

As to `CN=C(NC#N)NCCSCc1nc[nH]c1C`, the red/green cell ratio (normalised) is 1.04 (inactive).

For `COc1c(N2CCNC(C)C2)c(F)cc2c(=O)c(C(=O)O)cn(C3CC3)c12` (stereo not drawn), the red/green cell ratio (normalised) is 0.98 (inactive) and 0.92 (inactive).

`CC1COc2c(N3CCN(C)CC3)c(F)cc3c(=O)c(C(=O)O)cn1c23` (stereo not drawn): the red/green cell ratio (normalised) was 0.96 (inactive) and 1.29 (inactive).

Regarding `O=C(C1CCCCC1)N1CC(=O)N2CCc3ccccc3C2C1` (stereo not drawn), the red/green cell ratio (normalised) was 1.48 (inactive).

Take `CCc1cc(C(N)=S)ccn1`: the red/green cell ratio (normalised) was 0.96 (inactive).

Regarding `CC1=C(/C=C/C(C)=C/C=C/C(C)=C/C(=O)O)C(C)(C)CCC1`, the red/green cell ratio (normalised) is 0.69 (inactive).

Take `CCCCNc1cc(C(=O)O)cc(S(N)(=O)=O)c1Oc1ccccc1`: the red/green cell ratio (normalised) is 0.96 (inactive).

In the case of `O=c1[nH]cnc2[nH]ncc12`, the red/green cell ratio (normalised) was 1.08 (inactive).

Take `O=C1c2c(O)ccc(O)c2C(=O)c2c(NCCNCCO)ccc(NCCNCCO)c21`: the red/green cell ratio (normalised) was 0.57 (inactive).

As for `O=C(O)c1cc(=O)c2c(OCC(O)COc3cccc4oc(C(=O)O)cc(=O)c34)cccc2o1`, the red/green cell ratio (normalised) is 1.26 (inactive).

`CC(C)C(=O)Nc1ccc([N+](=O)[O-])c(C(F)(F)F)c1`: the red/green cell ratio (normalised) was 1.03 (inactive).

Regarding `CC(COc1ccccc1)N(CCCl)Cc1ccccc1` (stereo not drawn), the red/green cell ratio (normalised) was 1.22 (inactive).

In the case of `CCCc1nc2c(C)cc(-c3nc4ccccc4n3C)cc2n1Cc1ccc(-c2ccccc2C(=O)O)cc1`, the red/green cell ratio (normalised) was 0.63 (inactive).

Take `CC(=O)CC(c1ccccc1)c1c(O)c2ccccc2oc1=O` (stereo not drawn): the red/green cell ratio (normalised) is 0.98 (inactive).

For `NS(=O)(=O)c1cc2c(cc1Cl)NCNS2(=O)=O`, the red/green cell ratio (normalised) is 0.89 (inactive).

For the compound `CS(=O)(=O)OCCCCOS(C)(=O)=O`, the red/green cell ratio (normalised) was 1.02 (inactive).

Regarding `CCOC(=O)C1=C(C)NC(C)=C(C(=O)OC)C1c1cccc([N+](=O)[O-])c1` (stereo not drawn), the red/green cell ratio (normalised) is 1.19 (inactive).

As to `COc1ccccc1OCCNCC(O)COc1cccc2[nH]c3ccccc3c12` (stereo not drawn), the red/green cell ratio (normalised) is 1.11 (inactive) and 0.93 (inactive).

In the case of `O=C(O)CCCc1ccccc1`, the red/green cell ratio (normalised) is 1 (inactive).

For `NNCCc1ccccc1`, the red/green cell ratio (normalised) is 0.88 (inactive).

Regarding `CC1Cc2ccccc2N1NC(=O)c1ccc(Cl)c(S(N)(=O)=O)c1` (stereo not drawn), the red/green cell ratio (normalised) is 1.37 (inactive).

In the case of `CC(C)Cc1ccc(C(C)C(=O)O)cc1` (stereo not drawn), the red/green cell ratio (normalised) was 1 (inactive).

As to `N[C@@H]1CONC1=O`, the red/green cell ratio (normalised) was 1.34 (inactive).

Consider `CCN(Cc1ccncc1)C(=O)C(CO)c1ccccc1` (stereo not drawn), for which the red/green cell ratio (normalised) is 1.08 (inactive).

`CCCc1cc(=O)[nH]c(=S)[nH]1`: the red/green cell ratio (normalised) was 1.26 (inactive).

Take `O=C(O)c1cccnc1`: the red/green cell ratio (normalised) was 1.22 (inactive).

`CC(C[N+](C)(C)C)OC(N)=O` (stereo not drawn): the red/green cell ratio (normalised) is 0.97 (inactive).

Turning to `COc1ccc(Cl)cc1C(=O)NCCc1ccc(S(=O)(=O)NC(=O)NC2CCCCC2)cc1`, the red/green cell ratio (normalised) is 1.5 (inactive).

As for `N[C@@H](Cc1cc(I)c(Oc2cc(I)c(O)c(I)c2)c(I)c1)C(=O)O`, the red/green cell ratio (normalised) is 1.06 (inactive).

As to `CC1(C)O[C@@H]2[C@@H](CO[C@@]3(COS(N)(=O)=O)OC(C)(C)O[C@@H]23)O1`, the red/green cell ratio (normalised) is 1.43 (inactive).

For the compound `COCCOC(=O)C1=C(C)NC(C)=C(C(=O)OC(C)C)C1c1cccc([N+](=O)[O-])c1` (stereo not drawn), the red/green cell ratio (normalised) was 1.09 (inactive).

As for `NNC(=O)c1ccncc1`, the red/green cell ratio (normalised) was 1.18 (inactive).

The same assay, now with this note: imaging cell counts, measured here: epithelial PC-3E GFP cell survival, at 1 µM.
`CC12CC3CC(C)(C1)CC(N)(C3)C2` registered a normalised cell number of 1.15.

`CC(=O)OCC(CCn1cnc2cnc(N)nc21)COC(C)=O` displayed a normalised cell number of 1.23.

As for `S=c1nc[nH]c2nc[nH]c12`, the normalised cell number amounted to 1.42.

`Oc1c(Cl)cc(Cl)c2cccnc12` came in with a normalised cell number of 1.04.

`CC1=NS(=O)(=O)c2cc(Cl)ccc2N1` returned a normalised cell number of 0.96.

Compound `OC(Cn1cncn1)(Cn1cncn1)c1ccc(F)cc1F` yielded a normalised cell number of 1.22.

Take `NCCc1ccc(O)c(O)c1`: the normalised cell number is 1.41 and 1.02.

The compound `CN=C(NC#N)NCCSCc1nc[nH]c1C` yielded a normalised cell number of 1.01.

Take `COc1c(N2CCNC(C)C2)c(F)cc2c(=O)c(C(=O)O)cn(C3CC3)c12` (stereo not drawn): the normalised cell number is 1.12 and 1.14.

With `CC1COc2c(N3CCN(C)CC3)c(F)cc3c(=O)c(C(=O)O)cn1c23` (stereo not drawn), the normalised cell number was 1.1 and 0.91.

In the case of `O=C(C1CCCCC1)N1CC(=O)N2CCc3ccccc3C2C1` (stereo not drawn), the normalised cell number amounted to 0.96.

On to `CCc1cc(C(N)=S)ccn1`, for which the normalised cell number is 1.01.

As for `CC1=C(/C=C/C(C)=C/C=C/C(C)=C/C(=O)O)C(C)(C)CCC1`, the normalised cell number is 1.34.

The compound `CCCCNc1cc(C(=O)O)cc(S(N)(=O)=O)c1Oc1ccccc1` yielded a normalised cell number of 1.1.

On to `O=c1[nH]cnc2[nH]ncc12`, for which the normalised cell number was found to be 1.06.

For the compound `O=C1c2c(O)ccc(O)c2C(=O)c2c(NCCNCCO)ccc(NCCNCCO)c21`, the normalised cell number came out at 0.2.

For `O=C(O)c1cc(=O)c2c(OCC(O)COc3cccc4oc(C(=O)O)cc(=O)c34)cccc2o1`, the normalised cell number came to 1.29.

The compound `CC(C)C(=O)Nc1ccc([N+](=O)[O-])c(C(F)(F)F)c1` registered a normalised cell number of 0.92.

Turning to `CC(COc1ccccc1)N(CCCl)Cc1ccccc1` (stereo not drawn), the normalised cell number amounted to 1.17.

`CCCc1nc2c(C)cc(-c3nc4ccccc4n3C)cc2n1Cc1ccc(-c2ccccc2C(=O)O)cc1` displayed a normalised cell number of 1.26.

Compound `CC(=O)CC(c1ccccc1)c1c(O)c2ccccc2oc1=O` (stereo not drawn) came in with a normalised cell number of 1.05.

Turning to `NS(=O)(=O)c1cc2c(cc1Cl)NCNS2(=O)=O`, the normalised cell number turned out to be 1.24.

Turning to `CS(=O)(=O)OCCCCOS(C)(=O)=O`, the normalised cell number was 1.16.

For `CCOC(=O)C1=C(C)NC(C)=C(C(=O)OC)C1c1cccc([N+](=O)[O-])c1` (stereo not drawn), the normalised cell number was determined as 1.11.

Regarding `COc1ccccc1OCCNCC(O)COc1cccc2[nH]c3ccccc3c12` (stereo not drawn), the normalised cell number is 1.02 and 1.07.

In the case of `O=C(O)CCCc1ccccc1`, the normalised cell number stood at 1.12.

In turn, `NNCCc1ccccc1` displayed a normalised cell number of 1.03.

For `CC1Cc2ccccc2N1NC(=O)c1ccc(Cl)c(S(N)(=O)=O)c1` (stereo not drawn), the normalised cell number is 1.01.

On to `CC(C)Cc1ccc(C(C)C(=O)O)cc1` (stereo not drawn), for which the normalised cell number came to 1.11.

`N[C@@H]1CONC1=O` came in with a normalised cell number of 1.27.

Consider `CCN(Cc1ccncc1)C(=O)C(CO)c1ccccc1` (stereo not drawn), for which the normalised cell number worked out at 1.08.

As to `CCCc1cc(=O)[nH]c(=S)[nH]1`, the normalised cell number was 1.05.

Regarding `O=C(O)c1cccnc1`, the normalised cell number is 0.91.

Compound `CC(C[N+](C)(C)C)OC(N)=O` (stereo not drawn) yielded a normalised cell number of 1.15.

`COc1ccc(Cl)cc1C(=O)NCCc1ccc(S(=O)(=O)NC(=O)NC2CCCCC2)cc1` showed a normalised cell number of 0.7.

The compound `N[C@@H](Cc1cc(I)c(Oc2cc(I)c(O)c(I)c2)c(I)c1)C(=O)O` showed a normalised cell number of 0.96.

With `CC1(C)O[C@@H]2[C@@H](CO[C@@]3(COS(N)(=O)=O)OC(C)(C)O[C@@H]23)O1`, the normalised cell number is 1.11.

`COCCOC(=O)C1=C(C)NC(C)=C(C(=O)OC(C)C)C1c1cccc([N+](=O)[O-])c1` (stereo not drawn): the normalised cell number is 1.07.

For `NNC(=O)c1ccncc1`, the normalised cell number is 1.01.
